Screens from PubChem BioAssay.
Sampled rows, rich in hits. Any-hit rate of the full collection: about 2.5%.
PKA-R2B act = PKA-R2B complex activation; P22694+P31323; PKA-R2B holoenzyme dissociation, Cy5-IP20 fluorescence polarization; R2B truncated from residue 108, S112A mutant; 0% DMSO only, 100% 113 µM cGMP; activation, % at 11.4 µM; 340,000 tested, 0.079% active; AID 504700;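 active = activation above a cutoff set at the mean over all compounds plus 3 SD, cut at about 18% in these data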;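 note: higher means more holoenzyme dissociation and a rise in polarization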
TMEM16A act = activates or potentiates the mouse TMEM16A chloride channel; Q8BHY3; HEK293 TMEM16A/YFP-H148Q/I152L, iodide quench fluorescence; hits give low values; B-score at 10 µM; 340,000 tested, 0.3% active; AID 623877;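 active = fluorescence-ratio B-score plate-corrected deviation score at least 3 library SD below zero, with starting fluorescence score within 5 deviations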;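 note: channel opened by trigger with iodide after compound preincubation; score built on the fluorescence ratio of max minus min over baseline; more negative score means more quench and so TMEM16A activation or potentiation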
CHT block = inhibits the human high affinity choline transporter; 310,000 tested, 0.86% active; AID 488975; Q9GZV3; CHT-expressing cells, membrane potential dye, choline response; hits give low values; B-score at 10 µM;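 active = B-score over 3 SD under the library average, and starting fluorescence ratio not unusually high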;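 note: choline stimulus applied at its EC90 after an EC20 pre-addition; B-score computed on integrated fluorescence ratio after choline addition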
Target sequence (Q9GZV3 whole entry, looked up): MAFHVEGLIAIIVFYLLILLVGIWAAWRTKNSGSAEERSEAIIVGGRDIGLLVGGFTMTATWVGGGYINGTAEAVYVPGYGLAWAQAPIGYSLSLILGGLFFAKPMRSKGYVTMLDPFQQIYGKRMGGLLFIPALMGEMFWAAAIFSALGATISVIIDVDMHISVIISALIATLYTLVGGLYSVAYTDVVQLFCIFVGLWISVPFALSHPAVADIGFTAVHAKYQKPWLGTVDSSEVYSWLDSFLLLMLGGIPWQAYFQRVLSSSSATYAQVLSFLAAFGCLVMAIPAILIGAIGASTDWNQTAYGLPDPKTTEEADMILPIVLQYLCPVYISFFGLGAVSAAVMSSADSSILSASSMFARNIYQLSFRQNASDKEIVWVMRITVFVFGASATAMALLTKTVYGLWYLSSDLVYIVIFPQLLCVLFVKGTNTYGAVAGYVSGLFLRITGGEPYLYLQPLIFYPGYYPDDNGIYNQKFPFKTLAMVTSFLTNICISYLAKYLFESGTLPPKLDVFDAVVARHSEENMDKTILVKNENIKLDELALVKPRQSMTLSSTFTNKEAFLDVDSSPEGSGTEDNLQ
ANO1 block = mouse TMEM16A channel inhibition, primary screen | Q8BHY3 | HEK293 TMEM16A/YFP iodide influx fluorescence, ionomycin | normalized B-score (activity score, 25-100; higher = stronger inhibition) at 10 µM | 310,000 tested, 1.2% active | AID 588511;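 active = ratio plate-corrected score three or more library SD toward inhibition, starting fluorescence score within five deviations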;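 note: score derived from kinetic fluorescence span divided by baseline fluorescence per well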
PKA-R1A activ = activates the PKA-R1A holoenzyme complex. activation, % at 11.4 µM. PKA-R1A dissociation, Cy5-IP20 fluorescence polarization; scaled: DMSO 0%, 113 µM cGMP 100%. 340,000 tested, 0.083% active. P00514+P68181;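 active = percent activation above the mean of all tested compounds plus 3 SD, cut at about 19% in these data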;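 note: higher means more PKAc released from R1A so a rise in polarization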
CHT PAM = allosterically activates the human high affinity choline transporter. CHT-expressing cells, membrane potential dye, choline EC20; hits give high values; LV-AA mutant CHT in HEK293 cells. B-score at 10 µM. 310,000 tested, 0.49% active;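 active = initial fluorescence not abnormally high and integrated response B-score, plate-corrected, over 3 SD above library mean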
Of the large screens only hits and unclear results are named; the others gave an inactive call.

CC[C@H](C)[C@@H](C(=O)NCCCCCCCCCCC(=O)N1CCN(C(=O)OC(C)(C)C)CC1)n1cc(CCCCCNC(=O)OC(C)(C)C)nn1	ANO1 block 25
Cc1cc(N2C(=O)Cc3ccccc3C2=O)ccc1C(C)C	none
N=c1c(C(=O)NC2CCCCC2)cc2c(=O)n3ccccc3nc2n1CCc1ccccc1	CHT PAM 7.32
CCC(=O)Nc1nnc(SCCOC)s1	ANO1 block 25
Cc1ccc(S(=O)(=O)N(C)c2ccccc2C(=O)N2CCOCC2)cc1	none
COc1ccc(N(CC(=O)NCc2ccccc2)C(=O)Cn2nnc(-c3ccccc3F)n2)cc1OC	none
CNC(=O)c1ccc(-c2nc(-c3ccccc3)cs2)cc1	none
Cc1noc(C)c1NC(=O)Nc1ccc2c(c1)C(=O)N([C@H](C)CO)C[C@H](C)[C@@H](CN(C)S(=O)(=O)c1cccs1)O2	none (no result: CHT block, ANO1 block, CHT PAM)
O=C(Oc1ccc2c(=O)c(Oc3ccc4ccccc4c3)coc2c1)c1ccco1	TMEM16A act -5.92
CS(=O)(=O)N(CCc1ccccc1)CC(=O)Nc1ccc(OCc2ccccc2)cc1	TMEM16A act -19.9
Cc1ccc(-n2[nH]c(C)c(/C=N/NC(=O)c3ccc([N+](=O)[O-])cc3)c2=O)c(C)c1	CHT PAM 7.5 (no result: PKA-R2B act, TMEM16A act, PKA-R1A activ)
CCOc1ccc(-c2nc(C#N)c(NCc3ccc4c(c3)OCO4)o2)cc1	none
O=C(NCc1ccc(F)cc1)C(C(=O)NCc1ccc(F)cc1)c1ncc(C(F)(F)F)cc1Cl	TMEM16A act -7.26
COc1ccc(NC(=O)CCCOc2ccc(Cl)c(C)c2)cc1S(=O)(=O)N1CCOCC1	none (no result: CHT block, ANO1 block, CHT PAM)
CCc1nc(SCC(=O)N2CCCCC2)c2c(=O)n(C)c(=O)n(C)c2n1	none
COc1c(O)ccc(C2NC(=O)NC(C)=C2C(=O)Nc2ccccc2C)c1[N+](=O)[O-] (centres undefined)	none
COc1ccc(/C=N/N(C(C)=O)c2nc(-c3ccc(C)cc3)cs2)cc1	TMEM16A act -7.2
CCCN(CC(=O)Nc1cc(Cl)cc(Cl)c1)CC(=O)Nc1ccc(F)c(F)c1F	none
N#CC1=C(SCC(=O)Nc2cccc3cccnc23)NC(=O)C(C#N)C12CCCCC2 (centres undefined)	ANO1 block 100
O=C(Nc1cccc(S(=O)(=O)N2CCOCC2)c1)C1=NN(c2ccccc2)C(=O)CC1	none
COc1ccc(S(=O)(=O)N2CCCCCC2)cc1C(=O)N(C)Cc1ccc(C(C)(C)C)cc1	ANO1 block 25
COc1ccc(CN2C(=O)c3ccccc3C(/C=N\OCc3ccc(F)cc3)C2=O)cc1 (centres undefined)	ANO1 block 25
O=C(Nc1cccc2c1[nH]c1ccccc12)C(F)(F)F	ANO1 block 25
CC1CCN(C(=O)C(=O)c2cn(CC(=O)N3CCCC3)c3ccccc23)CC1	none
COc1ccc(C(=O)C2CCCN(C(=O)c3ccc4cc[nH]c4c3)C2)c(C)c1 (centres undefined)	TMEM16A act -12.7
Cc1ccc2nc(SCn3nnc4ccccc4c3=O)[nH]c2c1	none
CCOc1ccccc1N1CCN(C(=O)CC(C)(C)C)CC1	none
NC(=S)N/N=C\c1ccccc1OCc1ccccc1	none
Cc1ccc(NC(=O)C2CCN(S(C)(=O)=O)CC2)cc1Cl	none
O=[N+]([O-])c1ccc(N=Nc2c(Cl)cc(O)cc2Cl)cc1	TMEM16A act -5.2, ANO1 block 100
CC(C)CC(=O)Nc1ccc(Oc2ccc3c(c2)C(=O)NC3=O)cc1	none
COc1ccccc1C1CN=NC12CCCc1ccccc1C2=O (centres undefined)	none
N#C/C(=C(/O)COc1ccc(Cl)cc1)c1nc2ccccc2s1	ANO1 block 100
OCCNc1nc2ccccc2n1CCN1CCCCC1	none
Cc1ccc(-c2nc3ncccn3c2Nc2ccc3c(c2)OCCO3)o1	none
CCOC(=O)c1ccc(NC(=O)NC2CC3CCC(C2)N3Cc2nnnn2Cc2ccco2)cc1 (centres undefined)	TMEM16A act -46.8
O=C(O)CC1=C(O)C(=O)N(c2ccccc2)C1c1ccc(Br)cc1 (centres undefined)	TMEM16A act -12.8
COc1ccccc1C(=O)NC(CCSC)C(=O)OCC(=O)N1CCN(S(=O)(=O)c2ccc(C)cc2)CC1 (centres undefined)	none (no result: CHT block, ANO1 block, CHT PAM)
Nc1nc(CSCc2ccccc2)nc(N2CCOCC2)n1	TMEM16A act -15
N#Cc1c(C(F)(F)F)cc(-c2ccccc2Cl)[nH]c1=O	ANO1 block 100
O=C(NC(=S)N1CCN(c2ccc(F)cc2)CC1)C12CC3CC(CC(C3)C1)C2	TMEM16A act -5.38
O=C(O)CCC1c2cc3c4cc2OC2Oc5cc6c(cc51)C(CCC(=O)O)c1cc5c7cc1OC(O6)c1cc6cc(c1)Oc1cc(cc(C(=O)O)c1)Oc1cc8cc(c1)C(Oc1cc(c(cc1C5CCC(=O)O)C3CCC(=O)O)OC(O4)c1cc(cc(c1)Oc1cc(cc(C(=O)O)c1)O8)Oc1cc(cc(C(=O)O)c1)Oc1cc(cc2c1)Oc1cc(cc(C(=O)O)c1)O6)O7 (centres undefined)	ANO1 block 25 (no result: PKA-R2B act, TMEM16A act, PKA-R1A activ)
COc1ccc(S(=O)(=O)N2CCOCC2)cc1NC(=O)CN1C(=O)NC2(CCC(C)CC2)C1=O (centres undefined)	none (no result: TMEM16A act, CHT block, ANO1 block, CHT PAM)
CCCCC[n+]1ccn(-c2nc3ccccc3nc2[N-]S(=O)(=O)c2ccccc2)c1	none
CC1=NOC(=O)/C1=C\c1ccc(-c2cc(Cl)ccc2Cl)o1	TMEM16A act -5.4
COc1ccc(NC(=O)c2cccc(S(=O)(=O)Nc3ccc(Br)cc3)c2)cn1	ANO1 block 25
O=C(COC(=O)CCC(=O)c1cccs1)NCCc1ccccc1	none (no result: CHT block, ANO1 block, CHT PAM)
Cc1oc(-c2ccc(Cl)cc2)nc1CS(=O)CC(=O)NCc1ccccc1 (centres undefined)	none
CCN1CCN(C(=O)Cn2nc(C)c3sc4ccccc4c3c2=O)CC1	none
COc1ccc([C@H]2Oc3cc(O)cc(O)c3C(=O)C2[C@@H]2C(=O)c3c(O)cc(O)cc3O[C@@H]2c2ccc(OC)cc2)cc1 (some centres undefined)	ANO1 block 100 (no result: PKA-R2B act, TMEM16A act, PKA-R1A activ)
O=C(NNC1=C(C(=O)C(F)(F)F)CCC1)c1ccccc1Cl	TMEM16A act -18.7
C=CCn1c(=O)c(C#N)cc2c(=O)n3ccccc3nc21	CHT PAM 7.25
CC(NC(=O)Cn1cc([N+](=O)[O-])cn1)c1ccc(C(C)(C)C)cc1 (centres undefined)	none
CC(=O)Nc1ccc2cc3ccc(NC(C)=O)cc3nc2c1	TMEM16A act -9.81
O=C(OCc1cc(Cl)ccc1OC(F)F)c1ccc([N+](=O)[O-])o1	none (no result: PKA-R2B act, TMEM16A act, PKA-R1A activ)
CCOC(=O)C1=C(SCC(=O)Nc2ccccc2)NC(=O)C(C#N)C12CCCCC2 (centres undefined)	TMEM16A act -31.3
CCc1nnc(NC(=O)c2ccc(Cl)c(S(=O)(=O)N3CCc4ccccc43)c2)s1	ANO1 block 100
COc1ccc(CC(=O)OCC(=O)N2CCc3ccccc32)cc1OC	TMEM16A act -25.3 (no result: CHT block, ANO1 block, CHT PAM)
Clc1ccc(CNc2nc(N3CCOCC3)nc(N3CCOCC3)n2)cc1	TMEM16A act -7.6
